# Among all 360,000 compounds or so, about 17,000 (4.7%) were called active. About 5% were inconclusive and are not listed. Rule as the data show it: active = activity change below about -50%; inconclusive = mostly about -30% to -49%; inactive = weaker than that. Shown is part of a subset that was picked to be rich in actives.
# Assay: qHTS for Inhibitors of Inflammasome Signaling: IL-1-beta AlphaLISA Primary Screen
# Settings: THP-1 LPS/ATP IL-1B secretion, 16 h; at 57.5 µM, stronger effect = lower value
# Outline: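 Secreted IL-1B measured by AlphaLISA bead assay after 16 h compound exposure of THP-1 cells; compounds (final up to 57.5 uM) added 1 h before LPS (250 ng/mL) and ATP (1.25 mM) stimulation; lower signal means less secretion.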
# % is scaled to controls: 0 for no effect and ±100 for the full control effect.
row,SMILES,activity change
1,CC(=O)c1cccc(-c2cnc3c(NC=O)cc(-c4cccc(C(=O)N(C)C)c4)cn23)c1,107% (inactive)
2,CC1(C(=O)NCc2cccc3ccccc23)CCN1Cc1ccc(-c2ccccc2)o1 (stereo not drawn),-22.3% (inactive)
3,O=C(CC[C@H]1O[C@@H](n2ccc(=O)[nH]c2=O)[C@H](O)[C@@H]1O)N[C@H](Cc1ccccc1)C(=O)NCc1ccco1,17.1% (inactive)
4,COc1ccc(-n2c(Cc3cccn3C)nnc2SCC(=O)Nc2cc(C)cc(C)c2)cc1,-24.7% (inactive)
5,Cc1ccsc1C(=O)OCC(=O)c1cc(C)n(CC2CCCO2)c1C (stereo not drawn),33.5% (inactive)
6,CCc1nc2c(OCCOc3ccccc3)cccn2c1N(C)C(=O)c1ccccc1F,-0.777% (inactive)
7,CCCC(=O)N1CCC1(C)C(=O)NS(=O)(=O)c1ccc(Cl)cc1 (stereo not drawn),26% (inactive)
8,O=C1C2C3C=CC(C3)C2C(=O)N1c1ccc(-c2nc3ccccc3c(=O)o2)cc1 (stereo not drawn),-10.4% (inactive)
9,COc1ccc(C(=O)NC2CCN(C(=O)Nc3ccc(F)cc3)CC2)cc1,17.5% (inactive)
10,O=C(Nc1ccc(Cl)c(C(F)(F)F)c1)C1Cc2c(-c3ccccc3Oc3ccccc3)ccnc2O1 (stereo not drawn),-13.9% (inactive)
11,CN(NC(=O)c1ccccc1F)c1nc(C(F)(F)F)nc2ccccc12,94.2% (inactive)
12,CC(=O)Nc1ccccc1OC(C)C(=O)N1CCC(C)CC1 (stereo not drawn),26.5% (inactive)
13,O=C(Nc1ccc(S(=O)(=O)Nc2ccccn2)cc1)c1ccccc1,inactive
14,COc1ccc(OCC(O)CNC(=O)Nc2ccc(Cl)cc2)cc1 (stereo not drawn),5.19% (inactive)
15,CCN(/N=C/c1ccccc1)c1cc(=O)n(C)c(=O)[nH]1,0% (inactive)
16,O=C(NN=Cc1ccc(N2CCOCC2)cc1)c1cc2ccccc2cc1O,-24% (inactive)
17,O=C(NCc1ccccn1)Nc1ccc(Cl)cc1,-6.13% (inactive)
18,Cc1ccc(NS(=O)(=O)c2ccc(C(C)(C)C)cc2)cn1,1.59% (inactive)
19,COc1ccc(OC)c(/C=C/C(=O)c2ccc3c(c2)OCO3)c1,-97.2% (active)
20,Cc1ccc(-c2nn(-c3ccccc3)cc2C(=O)NCCCN2CCCC2=O)cc1,0% (inactive)
21,CCc1nc2c(OCCOc3ccccc3)cccn2c1N(C)C(=O)c1cccs1,-18.6% (inactive)
22,O=C(/C(=C/c1cccc(Cl)c1)c1nc2ccccc2[nH]1)c1ccccc1,-95.6% (active)
23,Cc1ccc(SC(=O)COc2ccc(C)c(C)c2)cc1,-70% (active)
24,CSCCC(=O)N1CCCC(CNC(=O)c2ccccc2Cl)C1 (stereo not drawn),27.1% (inactive)

row,SMILES,activity change
1,COc1ccc(C(C(=O)NC2CCCCC2)N(C(=O)c2snc(C(N)=O)c2N)c2ccccc2OC)cc1 (stereo not drawn),-4.36% (inactive)
2,O=C(/C(=N\O)n1cncn1)c1ccc(Br)cc1Br,-12.3% (inactive)
3,c1ccc(CNc2ncnc3[nH]ncc23)cc1,31.4% (inactive)
4,COc1cccc2c1C(=O)c1c(O)c3c(c(O)c1C2=O)CC(O)(C(C)=NNC(=O)c1ccc(Cl)c(Cl)c1)CC3OC1CC(N)C(O)C(C)O1 (stereo not drawn),-101% (active)
5,Cc1ccc(-c2c[n+](CC(=O)Nc3ccccc3)c3n2CCC3)cc1,-60.8% (active)
6,CN1C(c2ccc(F)cc2)=CS/C1=C(/C#N)c1nnc2n1-c1ccccc1SC2,-68.6% (active)
7,CCOC(=O)c1cc(-c2sc(NC(=O)c3ccccc3)nc2C)n(CCO)n1,-3.33% (inactive)
8,O=C(Cn1ccc([N+](=O)[O-])n1)NCc1cccs1,5.04% (inactive)
9,Cc1ccc(N2C(=O)CC(N3CCSCC3)C2=O)c(C)c1 (stereo not drawn),9.43% (inactive)
10,COc1ccc2ccccc2c1/C=N/NC(=O)c1cc(C)[nH]n1,0% (inactive)
11,CCOc1ccc(-n2c(SCC(=O)Nc3ccc(OC)cc3)nc3sc4c(c3c2=O)CCN(C)C4)cc1,-16% (inactive)
12,Cc1c(C(=O)N2CCN(c3ccc(F)cc3)CC2)oc2c1C(=O)CCC2,14.7% (inactive)
13,CC(C)(C)C(=O)CN1C2=NCCN2c2ccccc21,0% (inactive)
14,CCc1ccccc1NC(=O)CSc1nnc([C@@H](NC(=O)OC(C)(C)C)C(C)CC)o1 (stereo partly drawn),9.72% (inactive)
15,OCCNc1nc2ccccc2n1-c1ncnc2sc3c(c12)CCC3,20.3% (inactive)
16,CC(C)CCC(=O)Nc1cc(S(=O)(=O)N2CCOCC2)ccc1N1CCCC1,-21.6% (inactive)
17,O=C(CCCN1CCc2[nH]c3ccc(F)cc3c2C1)c1ccc(F)cc1,-79.8% (active)
18,O=C(OCc1ccccc1)N1CCC2CC1c1ccc(-c3ccc4c(c3)OCO4)cc12 (stereo not drawn),20% (inactive)
19,O=C1Nc2ccccc2-n2nnnc2C1N1CCN(c2cccc(C(F)(F)F)n2)CC1 (stereo not drawn),-29.2% (inactive)
20,C/C(=N\N=C(N)N)c1ccc(Cl)cc1,-86.4% (active)
21,CCOC(=O)c1ccn(S(=O)(=O)c2ccc(C)cc2)c1-c1ccccc1,40.2% (inactive)
22,CCOc1ccc(OCc2ccc(C(=O)N(C)c3ccccc3)o2)cc1,-7.29% (inactive)
23,CCCCNC(=O)C[C@@H]1C[C@@]2(C(=O)OCC)CCC=C2N(Cc2ccco2)C1=O,14.5% (inactive)
24,COc1cc(CNC2CCCC2)c(Br)cc1OCc1ccccc1,-92.7% (active)

row,SMILES,activity change
1,COc1ccc(N/C=C(\C2OC(=O)c3ccccc32)[N+](=O)[O-])cc1 (stereo not drawn),-0.0924% (inactive)
2,O=C(O)c1cccc2c1C(=O)N(C1CCCC1)C2,-1.11% (inactive)
3,CN(CC(=O)O)C(=O)c1ccccc1,19.1% (inactive)
4,CCOC(=O)CNc1nc(Cl)nc(Nc2ccccc2)n1,-67.7% (active)
5,CCN(/N=C/c1ccc(N(C)C)cc1)c1nc2ccccc2[nH]1,-29.3% (inactive)
6,Cc1cccc(C(=O)Nc2ccc3c(c2)C(=O)N(CC(C)C)C3=O)c1,0.513% (inactive)
7,CCCCc1nc2ccccc2c(NC(=O)CN2CCN(C)CC2)c1CCC,-6.28% (inactive)
8,O=C(O)CSc1nccn1-c1cccc(Cl)c1,14.2% (inactive)
9,CN(Cc1nc2ccccc2c(=O)[nH]1)Cc1cc(=O)oc2ccc3ccccc3c12,0.506% (inactive)
10,O=C(CSc1ccc([N+](=O)[O-])cn1)Nc1ccc(N2CCOCC2)c(Cl)c1,-12.5% (inactive)
11,CC(=O)C[C@@H]1OC[C@H](C)N1S(=O)(=O)c1ccc(C)cc1,-13.9% (inactive)
12,CC(C)(C)OC(=O)CNC(=O)c1[nH]cnc1C(=O)N[C@@H](Cc1ccccc1)C(=O)OCc1ccccc1,52.8% (inactive)
13,CCN(CC)CCN(C)C(c1ccnc2ccccc12)c1nnnn1-c1ccc2c(c1)OCCO2 (stereo not drawn),-3.67% (inactive)
14,COc1ccc(-c2oc3ncnc(NCCCO)c3c2-c2ccc(OC)cc2)cc1,-68.8% (active)
15,COc1ccc(-c2nn(-c3ccccc3)cc2/C=N/Nc2ccccn2)cc1OC,10.4% (inactive)
16,Cc1ccc(C(=O)Nc2c(-c3ccccc3)[nH][nH]c2=O)cc1,0% (inactive)
17,O=C(COC(=O)CN1C(=O)C2CCCCC2C1=O)Nc1ccc(F)c(F)c1F (stereo not drawn),4.41% (inactive)
18,CCCCCCCCCCCCN1C(=O)CSC1c1cccnc1 (stereo not drawn),-56.2% (active)
19,NC(=O)c1ncn([C@@H]2O[C@H](CNCc3cnc(N4CCOCC4)s3)[C@@H](O)[C@H]2O)n1,17.3% (inactive)
20,COc1ccccc1OCc1ccc(C(=O)N2CCN(C)CC2)o1,10.8% (inactive)
21,CCCNC(=O)C1(C)CCN1C(=O)Cc1ccc(-c2ccccc2)cc1 (stereo not drawn),-1.04% (inactive)
22,COc1ccc(N2c3ccccc3CN(Cc3ccccc3)[C@@H](C)[C@H]2Cc2ccc(-c3ccccc3)cc2)cc1,43% (inactive)
23,CCOC(=O)C(C(=O)c1ccccc1)C(c1ccccc1)c1nccc2ccccc12 (stereo not drawn),11.3% (inactive)
24,O=C(Nc1ccc(N2CCN(C(=O)c3ccccc3)CC2)c(Cl)c1)c1ncn[nH]1,-4.07% (inactive)

row,SMILES,activity change
1,CC1(C)CC(=O)C2=C(C1)N=C1SCCC(=O)N1C2c1ccc(C(F)(F)F)cc1 (stereo not drawn),0.519% (inactive)
2,Cc1ccc2nc(-c3ccccc3)c(CC3CCCCC3)n2c1,-0.767% (inactive)
3,Cc1cc(C)n2nc(SCC(=O)NC(=O)NCc3ccco3)nc2n1,34.3% (inactive)
4,CCC(C(=O)OCCN(CC)CC)c1ccccc1 (stereo not drawn),-16.3% (inactive)
5,C=CCOc1ccc(Cl)cc1CNCCCN1CCOCC1,-12.8% (inactive)
6,NS(=O)(=O)c1ccc(NC(=S)Nc2ccc(Br)c(Cl)c2)cc1,-89% (active)
7,COc1ccc(CN2CCC(n3nccc3NC(=O)CCCc3ccccc3)CC2)cc1C,-65% (active)
8,Cc1ccc(C=O)c([B-](F)(F)F)c1,5.57% (inactive)
9,O=C(Nc1cccc(NC(=O)N2CCN(c3ccccc3)CC2)c1)N1CCN(c2ccccc2)CC1,-55.8% (active)
10,COc1ccccc1CC1(C)C(=O)Nc2ccc(OC(F)(F)F)cc21 (stereo not drawn),4.75% (inactive)
11,Cc1ccccc1NC(=O)CSC(=O)c1ccccc1,22.2% (inactive)
12,O=C(NCCC1=CCCCC1)C1CCN(Cc2cnn(-c3ccccc3)c2-n2cccc2)CC1,-64.8% (active)
13,CCOC(=O)CNC(=O)CSc1ncccc1-c1nc2ccccc2[nH]1,16.2% (inactive)
14,O=S(=O)(Nc1ccc(O)c2ccccc12)c1ccc(OC(F)(F)F)cc1,-70.3% (active)
15,CC1(C)COC(c2cccn2Cc2ccccc2Cl)=N1,1.85% (inactive)
16,Cc1c(C(=O)N2CCCc3ccccc32)oc2ccccc12,3.03% (inactive)
17,CCOC(=O)C1(CCOc2ccccc2)CCN(Cc2cc(OC)c(O)cc2Cl)CC1,-22.4% (inactive)
18,Cc1cc(-n2nc(C)cc2C)n2nc(C)c(-c3ccccc3)c2n1,-4.92% (inactive)
19,COc1cc(NC(=O)C2CCN(c3cnccn3)CC2)cc(OC)c1,-9.18% (inactive)
20,COc1ccc(C(=O)NC(C)Cn2nc(C)cc2C)cc1OC1CCN(C(C)=O)CC1 (stereo not drawn),0% (inactive)
21,CCc1ccc(NC(=O)C(=O)NNC(=O)c2cccs2)cc1,-11.1% (inactive)
